Screening data as filed in PubChem.
Hits are enriched below; roughly 2% of the tested compounds scored in any of these assays.
TexasRed fluor = alters Texas Red total fluorescence, flagging assay interference. TRb/SRC2 Texas Red total fluorescence interference. Potency, µM (top dose mostly 106 µM). 280,000 compounds, 0.29% hits; active = well fitted curve in either direction with a large enough effect; inconclusive = small, poorly fitted or top-dose-only effect
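Human TRβ ligand-binding domain (0.6 uM) and Texas Red SRC2 peptide (20 nM) in Tris buffer with 1 uM T3 and 5% DMSO were incubated with pinned compound for 5 hr at ambient temperature. Total fluorescence was computed as S + 2P (555/632 nm).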
TRb SRC2 PPI = TRbeta-SRC2 interaction inhibition | P10828 | TRbeta-SRC2 peptide binding, fluorescence polarization; receptor liganded with 1 µM T3 | Potency, µM (highest dose often 106 µM), hits mostly inhibitors | 280,000 compounds, 0.065% hits | AID 1469; note: nearly all actives have a fitted effect of over 50% in size
Target sequence (P10828 whole entry, looked up): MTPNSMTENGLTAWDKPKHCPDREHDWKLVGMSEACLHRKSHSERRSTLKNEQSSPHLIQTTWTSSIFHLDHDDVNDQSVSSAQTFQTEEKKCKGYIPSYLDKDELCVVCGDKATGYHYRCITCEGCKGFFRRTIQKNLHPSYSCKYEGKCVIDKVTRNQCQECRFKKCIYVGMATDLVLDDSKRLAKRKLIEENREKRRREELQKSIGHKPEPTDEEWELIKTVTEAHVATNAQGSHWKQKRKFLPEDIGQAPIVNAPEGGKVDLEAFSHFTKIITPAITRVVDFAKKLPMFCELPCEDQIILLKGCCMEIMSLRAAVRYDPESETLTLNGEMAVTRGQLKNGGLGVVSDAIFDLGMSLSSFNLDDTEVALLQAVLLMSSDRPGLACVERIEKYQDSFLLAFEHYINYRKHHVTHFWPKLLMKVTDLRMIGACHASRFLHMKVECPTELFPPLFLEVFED
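Assay buffer: 20 mM Tris-HCl, 100 mM NaCl, 10% glycerol, 1 mM EDTA, 0.01% NP-40, 1 mM DTT, 1 uM T3, 5% DMSO; TRb LBD 0.6 uM, Texas Red SRC2 20 nM; FP after 5 hr.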
HTT ATP protect = Huntington cell model cytoprotection by ATP luminescence; 230,000 compounds, 0.14% hits; Potency, µM (titrated, usually from 56.4 µM), actives largely listed as activators; PC12 HTT-Q103 induced, cytoprotection, ATP luminescence, 40 h; note: nearly all actives have a fitted effect of over 45% in size
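Stable PC12 Q103-GFP cells in serum-supplemented, phenol red-free DMEM; induction by tebufenozide at 100 nM final; compound dose series; cell viability quantified luminescently from ATP.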
HTT aggregate = mutant huntingtin aggregation inhibition. 220,000 compounds, 1.1% hits. Potency, µM (top dose mostly 46.1 µM), usual class: inhibitors. PC12 HttQ103-GFP aggregates, Acumen cytometry, 40 h; note: nearly all actives have a fitted effect of over 60% in size
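Aggregates are detected as GFP objects 1–25 µm with signal 6 STDEV over background in lysates of induced PC12 cells. These carry Huntingtin exon 1 with 103 glutamines fused to GFP under an ecdysone promoter; compounds titrated.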
KDM4E inh = inhibitors of human JMJD2E histone demethylase. 230,000 compounds, 1.6% hits. JMJD2E catalytic domain, FDH-coupled NADH fluorescence (FDH is formaldehyde dehydrogenase). Potency, µM (top dose mostly 57.1 µM), hits mostly inhibitors; active = well fitted inhibition curve with a large enough effect, not every such curve was filed as active; inconclusive = small, poorly fitted or top-dose-only effect, or another doubt; inactive = no such curve, though single readings can be large or run the other way; note: nearly all actives have a fitted effect of over 50% in size
Target sequence (B2RXH2 1-337 limits assumed): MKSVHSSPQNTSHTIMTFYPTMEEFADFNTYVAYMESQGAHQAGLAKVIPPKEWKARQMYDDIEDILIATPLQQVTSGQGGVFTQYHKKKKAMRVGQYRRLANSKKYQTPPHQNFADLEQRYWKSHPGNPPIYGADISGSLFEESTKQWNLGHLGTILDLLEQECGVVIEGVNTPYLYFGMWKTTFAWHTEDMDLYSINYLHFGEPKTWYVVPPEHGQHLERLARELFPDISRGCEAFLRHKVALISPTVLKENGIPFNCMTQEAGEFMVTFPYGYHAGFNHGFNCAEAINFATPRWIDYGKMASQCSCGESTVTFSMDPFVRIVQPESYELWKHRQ
FBPA coupling cs = counter-screen for Giardia aldolase inhibitors: coupling enzyme system | 290,000 compounds, 0.67% hits | activity change, negative = inhibition, % at 58.2 µM, hits read low | coupling enzyme system counterscreen, AmpLite Red fluorescence; in the data active = activity change below about -30%
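First, compound is pin-transferred into glyceraldehyde-3-phosphate coupling-enzyme reagent at 57.5 uM final and held 10 min at RT. Next, substrate, coupling system and AmpLite Red are added. After 20 min RT, fluorescence (525/598 nm) is read.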
A number is an active result; i = inactive; ? = inconclusive; nt = not tested or not shown; ! = not active in a repeat; [ ] = another dose, or the depositor's remark. Unless noted, calls come from the whole dose curve; as a rule, active = well fitted curve in the direction sought with a large enough effect; inconclusive = small, poorly fitted or top-dose-only effect, or another doubt; inactive = no such curve, though single readings can be large; an effect the other way counts as inactive or inconclusive.

SMILES | TexasRed fluor | TRb SRC2 PPI | HTT ATP protect | HTT aggregate | KDM4E inh | FBPA coupling cs
CCOC(=O)c1c(C)[nH]c(C)c1S(=O)(=O)NCC(=O)Nc1cccc(SC)c1 | i | i | nt | nt | nt | nt
C=CCOC[C@@H]1CN2[C@H](c3ccc(Br)cc3)[C@@H](C)CC[C@H]2C(=O)O1 | i | i | i | nt | i | i
c1cc2c(cc1Cn1cnnn1)OCO2 | i | i | i[10 µM] | i | ? | i
Nc1ncnc2c1ncn2[C@@H]1O[C@@H](COP(=O)(O)OP(=O)(O)OP(=O)(O)OP(=O)(O)OC[C@@H]2O[C@@H](n3cnc4c(N)ncnc43)[C@@H](O)[C@H]2O)[C@H](O)[C@@H]1O | nt | nt | i[1.9 µM] | nt | nt | nt
CCSc1oc(-c2cccs2)nc1S(=O)(=O)c1ccccc1 | i | i | i[10 µM] | 12.6µM | i | i
C/C(=N/NC(=O)c1cc2ccccc2cc1O)C1C(=O)c2ccccc2C1=O | 39.8µM[quencher] | i | i[10 µM] | i | ? | i
Nc1cc(Cl)c(O)c(Cl)c1 | ? | i | nt | nt | nt | nt
COc1ccc(O[C@H]2C=C[C@@H](c3ccccc3)O[C@@H]2CO/N=C(\C)CCN2CCc3nc(-c4ccccc4)c(-c4ccccc4)cc3C2)cc1 | ? | i[11.2 µM] | ? | i | ? | i
Cc1cccc(NC(=O)CCC(=O)N/N=C/c2cc([N+](=O)[O-])ccc2O)c1 | ? | i | i[10 µM] | i | 10µM | i
O=S(=O)(c1ccccc1)N1CCCc2ccccc21 | nt | nt | nt | nt | nt | i
CCCCSCCCNC(=S)Nc1ccccc1C | i | i | i | 22µM | i | i
Cc1ccc(/C=N/n2c(=O)c(C(C)(C)C)nn3cnnc23)cc1 | 0.079µM[quencher] | ? | i[10 µM] | i | i | i
O=S(=O)(NC1CC1)c1ccc(S(=O)(=O)N2CCCc3ccccc32)cc1 | i | i | i[10 µM] | 11.2µM | i | i
CC(=O)c1cccc(OCC(=O)c2cc(C)n(-c3cc(C)on3)c2C)c1 | i | i | i | 12.6µM | i | -33.5
O=Cc1ccc(O)c2ncccc12 | i | i | i[10 µM] | i[9.22 µM] | 3.16µM | i
O=C(CSc1nnc2c3ccccc3c3ccccc3c2n1)Nc1ccccc1 | i | ? | i | i | i | -43.8
CC(C)(C)S(=O)(=O)/C(C#N)=N/Nc1ccc(Cl)cc1 | i | i | i[10 µM] | 11.2µM | i | i
Cc1cc(C(=O)CSc2nnc(-c3ccco3)o2)c(C)n1-c1ccc2c(c1)OCCO2 | i | i | i[10 µM] | 8.91µM | i | i
Cn1c(C(=O)c2ccccc2[N+](=O)[O-])nc2ccccc21 | i | i | i | i | i | -30.2
CC[C@H]1C2=C3C(CC[C@H]4C(OCc5ccc(F)cc5C(F)(F)F)OC[C@](C)([C@@H]34)N(C(=O)OC(C)(C)C)C2)C2COC(=O)OCC21 (some centres undefined) | i | i | i | nt | ? | i
CCCNC(=O)C1CCN(c2ncnc3c2nc2n3CCCCC2)CC1 | i | i | nt | nt | nt | nt
COC(=O)c1cc(C(=O)OC)n(Cc2ccc(F)cc2)c1C | i | i | i | i | i | i
O=C(O)CCCSc1nc2ccccc2s1 | nt | nt | i[10 µM] | nt | nt | nt
COC(=O)[C@@]1(Cc2ccccc2)[C@H]2c3cc(C(=O)N4CCCC4)n(Cc4ccc(C(F)(F)F)nc4)c3C[C@H]2CN1C(=O)c1ccccc1 | i | i | i | nt | i | i
COC(=O)[C@@]1(Cc2ccc(OC)cc2)[C@@H]2C(=CC(=O)[C@H]2CC(=O)C(=O)N2CCCC2)CN1C(=O)c1ccccc1 | i | i | 7.1µM | ? | i | i
SMILES | TexasRed fluor | TRb SRC2 PPI | HTT ATP protect | HTT aggregate | KDM4E inh | FBPA coupling cs
CC[C@@H]1[C@H]2CCCCN3[C@@H]2[C@@H](C[C@H]3[C@@H]2C[C@H](C)C(=O)O2)[C@@H]2[C@H]1OC(=O)[C@H]2C | nt | nt | i | nt | nt | nt
COc1ccc2c(c1)C(=O)[C@@H](OC(=O)NCCc1ccc(OC)c(OC)c1)[C@H](c1ccc(OC)c(Br)c1)O2 | i | i | i | nt | i | i
COC(=O)[C@@]1(Cc2ccc(F)cc2)[C@@H]2[C@@H](CC(=O)[C@H]2CC(=O)C(=O)N(C)C)CN1C(=O)c1ccccc1 | i | i | ? | i | 16µM! | i
Cc1cccc(C(=O)Nc2nc3nc(-c4ccccc4)cc(=O)n3[nH]2)c1 | i | i | nt | nt | nt | nt
O=C(COC(=O)c1ccccn1)Nc1ncc(C(F)(F)F)cc1Cl | i | i | i[10 µM] | i | i | i
Fc1ccc(Br)cc1C1C=C(c2ccc(Br)s2)Nc2ncnn21 (centres undefined) | i | i | i[10 µM] | ? | 28µM | i
COc1ccc2c(c1)Cc1sc(NC(C)=O)nc1-2 | i | i | i | i | i | -31.2
CCC1CN(C(=O)N2CCC(C(=O)NCc3cccs3)CC2)c2ccccc2O1 (centres undefined) | i | i | nt | nt | nt | nt
Cc1ccsc1-c1nc(CSCC(=O)N2CCN(c3ccccc3)CC2)c(C)o1 | i | i | i | 12.6µM | ? | i
Cc1ccc(Cl)cc1N(C)C(=O)c1cnc(N2CCOCC2)c2ccccc12 | i | i | nt | nt | nt | nt
Cc1ccc(-n2c(C)cc(C(=O)COC(=O)c3c(C)noc3C)c2C)cc1 | i | i | i | 10µM | i | i
O=C(Nc1ccc2nc3n(c(=O)c2c1)CCCC3)c1cc([N+](=O)[O-])ccc1F | i | i | i[10 µM] | 14.1µM | i | i
Cc1cccc(NC2=C(NC(=O)c3ccccc3)C(=O)c3ccccc3C2=O)c1 | i | i | i[10 µM] | i | i | -41.0
CCCCCCCCCCCCCCO | i | i | nt | nt | nt | nt
COC(=O)c1cc(C)nc2c1c(=O)nc(SCc1ccccc1C)n2C1CC1 | i | i | nt | nt | nt | nt
CN(C)CCn1c(C(=O)Nc2ccccc2)cc2ccccc21 | i | i | i | 3.2µM | i | i
COc1cc([N+](=O)[O-])cc(/C=N/NC(=O)C(C)Nc2cccc3ccccc23)c1O (centres undefined) | i | i | i[10 µM] | 13µM | 4.5µM | i
CC(C)N(CCC(=O)c1ccc2ccccc2c1)Cc1ccccc1 | i | i | i | nt | 35.5µM | i
COc1ccc(OCc2ccc(-c3nc(C#N)c(NCc4ccc(F)cc4)o3)o2)cc1 | i | i | nt | nt | nt | nt
O=C(Nc1ccccc1)c1ccccc1NS(=O)(=O)c1ccc(Cl)s1 | i | i | i[10 µM] | i | i | i
Cc1nnc2c(N3CCN(c4ccccc4)CC3)nc3ccc(C(=O)c4ccccc4)cc3n12 | i | i | nt | nt | nt | nt
CC1CCCCN1S(=O)(=O)c1ccc(C(=O)Nc2nnc(-c3ccccc3Cl)o2)cc1 (centres undefined) | i | i | i[10 µM] | ? | ? | i
CCOc1ccccc1NC(=O)c1cn(C2CCCCC2)c(=O)c2c1c1ccccc1n2C | i | i | nt | nt | nt | nt
COc1ccc(CNC(=O)C(c2ccncc2)N(C(=O)Cc2cccs2)c2ccccc2)cc1 (centres undefined) | i | i | i[10 µM] | i | i | i
COc1ccccc1CN1C[C@@H]2C[C@@H](c3ccccc3C)N3CCC[C@@]23C1=O | i | i | i | i | i | i
COc1ccc(-c2nc3c(c4c2C[C@H](c2ccccc2)OC4)CN(S(=O)(=O)c2ccc(C#N)cc2)CC3)c(C)c1 | i[11.2 µM] | i[11.2 µM] | i[10 µM] | nt | i[11.4 µM] | i
CCOC(=O)C1=C(O)c2ccccc2C(=O)/C1=C\c1ccc(C)cc1 | i | i | i[10 µM] | i | ? | -51
